Assay results taken from PubChem BioAssay AID1259374 (The Scripps Research Institute Molecular Screening Center, 2018).
Hit rate of the full screen: of about 650,000 compounds, about 5,900 (0.91%) were called active. What follows is part of a selection rich in actives, with near analogues and random picks from the rest. Unmarked numbers belong to inactive results. No stated cut-off is given here; in the data, active means inhibition above about 50%; inactive means the rest.

Molecular target: Microphthalmia-associated transcription factor (Homo sapiens) (UniProt O75030)
Test: MITF inhibitors, primary screen, biochemical, AlphaScreen, human (AID 1259374);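 further: 0% = vehicle wells with protein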
Details: AlphaScreen MITF homodimerization, bead proximity signal; at 2.6 µM; stronger effect = higher value

Microphthalmia-associated transcription factor (Homo sapiens), sequence (O75030 whole entry, looked up): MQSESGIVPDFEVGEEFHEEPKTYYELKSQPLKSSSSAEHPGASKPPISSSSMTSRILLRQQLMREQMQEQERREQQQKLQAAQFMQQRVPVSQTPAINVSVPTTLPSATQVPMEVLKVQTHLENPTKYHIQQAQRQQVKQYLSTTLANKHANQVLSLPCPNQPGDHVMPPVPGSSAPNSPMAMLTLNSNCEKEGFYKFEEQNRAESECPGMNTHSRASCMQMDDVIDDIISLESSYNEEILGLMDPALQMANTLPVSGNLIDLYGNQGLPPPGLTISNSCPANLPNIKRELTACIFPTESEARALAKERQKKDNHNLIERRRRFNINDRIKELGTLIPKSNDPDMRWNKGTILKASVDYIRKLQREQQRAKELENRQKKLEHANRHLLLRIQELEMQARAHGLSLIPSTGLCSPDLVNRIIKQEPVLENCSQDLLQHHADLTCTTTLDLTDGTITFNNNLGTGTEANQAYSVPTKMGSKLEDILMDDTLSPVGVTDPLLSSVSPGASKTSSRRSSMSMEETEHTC

SMILES	inhibition
Cc1ccc(Cl)c(OCCn2cnc3ccccc3c2=O)c1	10.1%
COC(=O)c1sc(NC(=O)c2ccccc2C)c(C#N)c1C	58.6% (active)
CCOc1cc(CN2CCN(C(=O)c3ccccc3F)CC2)ccc1OC	34.4%
CCCCNc1ncnc2c1[nH]c1ccc(F)cc12	18%
COCCNC(=O)c1ccc(-c2cccc(OC)c2)nc1NCC1CC1	-12.1%
Cc1ccc(CS(=O)(=O)CCC(=O)NCc2ccc(F)cc2)cc1	9.88%
Cc1ccc(-c2c(C(=O)Nc3cccc(O)c3)oc(=O)c3ccccc23)cc1	26.8%
O=C1NC(c2c(F)cccc2Cl)C(C(=O)c2cccs2)C(O)(C(F)(F)F)N1 (stereo not given)	-3.71%
Cc1ccc(OCCCCNCCN2CCOCC2)c(Br)c1	65.7% (active)
O=C(NCCO)/C(=C/c1ccco1)NC(=O)c1ccccc1	13.5%
COC(=O)c1ccccc1NS(=O)(=O)c1ccc2[nH]c(=O)ccc2c1	6.38%
Cc1cccc(OCCOCCN2CCC(C)CC2)c1C	24.9%
COc1ccc(-c2nc3ccccc3[nH]2)cc1OC	10.1%
COc1ccc(CN2CCN(Cc3cc(OC)ccc3OC)CC2)cc1	76.4% (active)
COc1cc(CN2CCN(c3nccn3C)CC2)cc(OC)c1	8.7%
Cc1ccc(C(C)(C)C)c(OCCN2CCNCC2)c1	46.6%
CCNc1nc(NC(C)C)nc(OCCOC(C)=O)n1	-3.21%
COc1cc(/C=C2/NC(=O)N(c3ccccc3)C2=O)cc(OC)c1O	-14.5%
COC(=O)C1(C)NC(c2ccc(C)cc2)C2C(=O)N(c3ccc(F)cc3)C(=O)C21 (stereo not given)	77.9% (active)
CC[C@@H]1NC(=O)[C@H]2CN(C(=O)NCc3ccccc3)CCN2C1=O	75.7% (active)
CC(C)n1cnc2c(NCc3cccc(C(F)(F)F)c3)nc(Nc3ccncn3)nc21	12.6%
CCCn1c(SCC(=O)NC2CCCCC2C)nnc1-c1cccnc1 (stereo not given)	0.55%
CCC1(CC)Cc2ccccc2C(c2c(C)[nH]n(-c3ccccc3)c2=O)=N1	23.6%
COc1ccc2c(c1)CC(c1nc(Nc3ccc4cnccc4c3)c3ccccc3n1)CO2 (stereo not given)	55.2% (active)
Cc1ccc(Cl)c2sc(=NC(=O)CN3C(=O)c4ccccc4C3=O)n(C)c12	14.4%

SMILES	inhibition
CCN(CC)S(=O)(=O)c1ccc(OCC(=O)Nc2ccc(C(C)=O)cc2)c([N+](=O)[O-])c1	-5.88%
CC(C)CO/N=C1\C[C@@H](O)[C@@H](O)[C@@H]2[C@@H]3C(=O)N([C@@H](C)c4ccccc4)C(=O)[C@@H]3CC[C@@H]12	114% (active)
COC(=O)c1cccc(NS(=O)(=O)c2ccc3ccccc3c2)c1C	52.5% (active)
CCN(CC)C(=O)C1CCCN(Cc2ccccc2OC)C1 (stereo not given)	16.3%
CCOc1cccc(/C=N/NC(=O)c2ccc(C)nc2)c1O	49.4%
CCN(CC)C(=O)C1CCCN(Cc2ccc([N+](=O)[O-])cc2)C1 (stereo not given)	27.7%
COc1ccc(NC(=O)c2cc(S(=O)(=O)NCCc3ccccc3)ccc2F)cc1	9.24%
Oc1cccc(/C=N/Nc2ccc(Cl)nn2)c1O	89.8% (active)
CC(=O)c1cccc(N2C(=O)c3ccc([N+](=O)[O-])cc3C2=O)c1	4.17%
NC(=O)c1c(NC(=O)CCC(=O)OCC(=O)Nc2ccccc2Cl)sc2c1CCC2	-2.18%
CCC1CCCCN1Cc1c(O)ccc2c(=O)c(Oc3ccc(OC)cc3)c(C(F)(F)F)oc12 (stereo not given)	-1.92%
Cc1nnc(SCC(=O)N2c3ccccc3Sc3ccccc32)nc1C	-1.53%
O=C(Nc1ccccc1)C(Cc1ccccc1)N1C(=O)c2ccccc2C1=O (stereo not given)	3.18%
C#CC(C)(C)OC(=O)C1C2C=CC(C2)C1C(=O)O (stereo not given)	21.6%
Cc1cc(C)c(S(=O)(=O)N(C)CCO)cc1N(C)S(=O)(=O)c1ccc(Cl)cc1	-12%
O=C(Nc1cccc(NC(=O)c2ccc(S(=O)(=O)N3CCOCC3)cc2)c1)c1ccc(S(=O)(=O)N2CCOCC2)cc1	-11.6%
O=C(CSc1ccc2nc(-c3ccccc3)cn2n1)Nc1cccc2ccccc12	-15.1%
CCOc1ccc(-c2ccc(C)c(NC(=O)c3cccs3)c2)nn1	0.28%
O=C(CN1CCSCC1)N/N=C/c1ccc(F)cc1	47%
COc1ccc(/C(C)=N/N)cc1CN1CCCCC1	-0.23%
CCN1CCN(CCOCCOc2ccccc2OCc2ccccc2)CC1	80.8% (active)
COc1ccccc1N(CN1CCCC1=O)C(=O)c1cc(C)cc(C)c1	3.77%
Cc1ccc(NC(=O)c2cc3n(n2)C(C(F)(F)F)CC(c2ccc(Cl)c(Cl)c2)N3)cc1C (stereo not given)	12.4%
CSc1cccc(NC(=O)C2C3C=CC4(O3)C2C(=O)N(C2CCCC(C)C2C)C4C(=O)NC2CCCCC2)c1 (stereo not given)	-2.61%
COc1ccc(/C=C/C(=O)OCCN2CCOCC2)cc1	12.6%

SMILES	inhibition
Clc1cc(Cl)c(OCCOc2ccccc2)c(/C=N/n2cnnc2)c1	-17.6%
O=C(CN1CCN(C(=O)Nc2c(F)cccc2F)CC1)c1ccco1	39.7%
CC(C)[C@@H](CO)Nc1ccc2ncc(-c3ccccc3F)n2n1	-14.3%
Cc1ccc2c(=O)c(CN3CCN(C)CC3)c(C)[nH]c2c1C	10%
COc1cc(Br)cc(/C=N/NC(=O)c2cc(-c3ccccc3)n[nH]2)c1O	-36.5%
Cc1ccc(C2CC(c3ccc(Br)cc3)=NN2C(=O)CSc2nnc(CNC(=O)COc3ccccc3)n2C)cc1 (stereo not given)	-9.25%
CCNc1cc(NCCO)c2noc3c2c1C(=O)c1ccccc1-3	27.5%
CSc1ccc(CCNC(=O)c2cc3ccccn3n2)cc1	-9.21%
O=C(Nc1cccc(N2CCC(N(CC3CCC3)CC3CCCO3)CC2)c1)c1cccnc1 (stereo not given)	21.5%
CCS(=O)(=O)N1CCC(N2CCN(c3ccccc3)CC2)CC1	11.4%
Cc1cc(NC(=O)CNCCCN(C)C)no1	64.8% (active)
C=CCC1(CC=C)CCCN1C(=O)CC1C(=O)NCCN1Cc1ccccc1C (stereo not given)	5.18%
CCc1ccc(C(=O)N2CCN3C(=O)[C@H](CO)NC(=O)[C@H]3C2)cc1	-8.93%
N#CCSc1nc2[nH]ncc2c(=O)n1-c1cccc(C(F)(F)F)c1	1.44%
O=C(Nc1sc2c(c1C(=O)Nc1ccccc1)CCCCC2)c1ccncc1	17.1%
COc1ccc(C2CC(C(F)(F)F)n3nc(C(=O)Nc4cccc(C)c4)cc3N2)cc1OC (stereo not given)	-3.27%
CCOc1cc(C2C3=C(CCCC3=O)N(CC)C3=C2C(=O)CCC3)cc(Cl)c1O	3.45%
O=C(NCc1nnc2n1CCN(C1CCSCC1)CC2)c1c(F)cccc1F	17.7%
O=C(c1cccnc1N1CCC(Cc2ccccc2)CC1)N1CCCCC1	11.1%
Cc1cc(-n2c(C)nc3ccccc3c2=O)ccc1NS(=O)(=O)c1ccccc1	-5.82%
Cc1cc(NC(=O)Cc2ccccc2)n(-c2nc(C)c(C)c(=O)[nH]2)n1	24.5%
CCSc1ccccc1C(=O)N1CCN(c2ccc(-c3ccccn3)nn2)CC1	121% (active)
COCCn1nnnc1C(c1cccnc1)N1CCN(c2ccccc2OC)CC1 (stereo not given)	-7.29%
Cc1c2c(c(O)c3c(O)cccc13)C(=O)OC2[C@@H]1C(N(C)C)C(O)=C(C(N)=O)C(=O)[C@H]1O (stereo not given in full)	108% (active)
CCCCCOc1ccc(OC(=O)c2ccc(-c3ccc(CCC)cn3)cc2)cc1	57.3% (active)

SMILES	inhibition
CCC(C)c1ccccc1NC(=O)CN(C)CC(=O)Nc1ccccc1SC (stereo not given)	89.7% (active)
Cc1ccc(C)c(NCN2C(=O)CSC2=O)c1	17.9%
CCCCNC(=S)N/N=C/c1ccccc1OCC(=O)O	-2.56%
Cc1nc2ccccn2c1/C(O)=C1\C(=O)C(=O)N(Cc2ccccc2)C1c1cccnc1 (stereo not given)	66.2% (active)
CCNc1nc(NCC)nc(C(=O)O)n1	55.1% (active)
COc1ccc(C(=O)N/N=C/c2c(O)ccc3ccccc23)cc1	16.9%
C1=CC2CC1CC2CN1CCN(Cc2c[nH]c3ccccc23)CC1 (stereo not given)	64.4% (active)
Cc1ccc(NC(=O)Cn2ccsc2=N)cc1F	6.14%
CC(C)(CO)NC(=O)CCC1(Cc2ccc3ccccc3c2)CCC(=O)N1 (stereo not given)	5.16%
O=C(Nc1cccc(Cl)c1N1CCN(Cc2ccco2)CC1)c1ccc(Br)o1	-6.95%
N#Cc1c(/N=C/c2ccccc2OCC(=O)O)sc2c1CCCC2	2%
O=c1oc(-c2cccc3ncccc23)nn1Cc1cccnc1	-6.6%
CCOc1cc(/C=N/NC(=O)CC(=O)NCC(C)C)ccc1O	14.6%
Cc1cc(Br)ccc1OCCN1CCNCC1	36.3%
CCc1ccc(C(=O)CC(c2ccccc2)C2CCCCC2=O)cc1 (stereo not given)	2.82%
COc1ccc(CN2CCN(C(=O)c3cccc(Cl)c3)CC2)cc1OC	27.7%
Clc1cccc(CN2CCN(C3CCCC3)CC2)c1	67.8% (active)
CCc1ccccc1OCCCN1CCOCC1	38.5%
C/C(CC(=O)Nc1ccc(Cl)cc1C)=N\NC(=O)c1ccc([N+](=O)[O-])c(Cl)c1	14%
O=C(CSc1nc2ccsc2c(=O)n1-c1ccc(Cl)cc1)N1CCCC1	-8.93%
CC(=O)Nc1cccc(NC(=O)CSc2nc(C(C)(C)C)nc3ccccc23)c1	16.8%
COc1ccccc1N1CCN(C2CCN(Cc3ccccc3[N+](=O)[O-])CC2)CC1	-2.11%
O=C(O)CN1C(=O)/C(=C\c2cccc(C(=O)O)c2)SC1=S	58.4% (active)
COC(=O)C1(C)NC(c2ccc(C)cc2)C2C(=O)N(c3ccc(C)cc3)C(=O)C21 (stereo not given)	10.8%
COc1ccc(-c2noc(=O)n2CC(=O)N(c2ccccc2)c2ccccc2)cc1	2.22%
